This is part of a sample that, as a whole, favours compounds with a hit. Of some 83,000 tested, about 20% had one in any assay.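 Testing used 96-well plates and a 48-hour single-concentration exposure. Example: -40 means 40% of the starting cells died.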 A number with no mark means an inactive call. The source made the active and inactive calls.
system: SK-OV-3 ovarian; assay: NCI-60 one-dose screen, 48 h (100 = growth as untreated, 0 = no growth, -100 = all killed); settings: 10 µM unless noted
Experimental: Growth inhibition of the SK-OV-3 human tumor cell line is measured as a screen for anti-cancer activity. Cells are grown in 96 well plates and exposed to the test compound for 48 hours. Compounds are tested at a single concentration, which is 10^-5 M for most compounds. The reported endpoint is percent growth (GI% or GIPRCNT), where numbers from 0 - 100% represent growth inhibition, and numbers from -100% - 0 represent cell death. For example, a value of 40 represents 60% growth inhibition. A value of 0 means no net growth occurred over the course of the experiment. A value of -40 indicates 40% of cells at the beginning of the experiment died by the end of the experiment. A value of -100 means all cells are dead at the end of the experiment.
NCI-60 Human Tumor Cell Lines Screen was performed using the standard one-dose NCI protocol, which is described in more detail at https://dtp.cancer.gov/discovery_development/nci-60/default.htm.
Compounds with GIPRCNT values below 10 were considered active. Activity score was based on GIPRCNT using the following formula: […]
Score is 0 for GIPRCNT values of 100 or above, 50 for GIPRCNT values of 0, and 100 for GIPRCNT values of -100.

Compound	growth
COc1cc(NC(=O)CCSc2nc3ccccc3c(=O)n2CCc2ccccn2)cc(OC)c1OC	78.9%
CCOc1ccccc1CN1CCc2nc3cc(C(C)(C)C)[nH]n3c(=O)c2C1	110%
CCOC(=O)c1sc(-c2ccc(OS(=O)(=O)c3cccs3)c(C=O)c2)nc1C	123%
O=C1C(Cl)=C(NCc2ccco2)C(=O)c2ccccc21	115%
N#C/C(=C\c1c(-c2ccccc2)[nH]c2ccccc12)C(=O)c1ccccc1	57.4%
Oc1c(C(Nc2ccccn2)c2cccc(Oc3ccccc3)c2)ccc2cccnc12 (stereo not given)	-90.1% (active)
C=C[C@@H]1CCC/C=C/[C@@H]2C[C@H](O)C[C@H]2[C@H](O)/C=C/C(=O)O1	20.5%
O=C(CCc1nnc2sc(-c3ccc(Cl)cc3Cl)nn12)c1nc2ncccc2[nH]1	36.1%
O=C(CSc1ccc2nnc(-c3cccc(F)c3)n2n1)Nc1ccc2c(c1)OCO2	100%
COc1cc([C@@H]2NC(=O)NC(C)=C2C(=O)Nc2nc(-c3ccc(Cl)cc3)cs2)ccc1O	87.8%
COC(=O)[C@H]1CCCN1C(=O)[C@H]1CCCN1C(=O)[C@H](Cc1c[nH]c2ccccc12)NC(=S)Nc1cc(C(F)(F)F)cc(C(F)(F)F)c1	85.2%
O=C(c1ccccc1)N(CCc1ccc(Cl)cc1)C(=S)N(C(=O)c1ccccc1)c1ccccc1	120%
O=c1oc2ccc(F)cc2c(=O)n1-c1ccc(Br)cc1F	-3.03% (active)
COC(=O)C1(C)COP(=O)(Nc2ccc(OC)cc2)OC1 (stereo not given)	108%
FC(F)(F)c1cccc(Nc2nc(-c3ccccc3)nc3ncccc23)c1	90.2%
COc1nc2c(c(=O)n1C)N=C1c3ccccc3C(=O)C1C(c1ccccc1)N2 (stereo not given)	91.4%
O=C(Nc1ccc(Br)cc1F)c1cc(Cl)ccc1O	-7.14% (active)
Cc1ccc(Cn2c(N3CCC(C(=O)NCc4cccs4)CC3)nc3ccccc32)cc1	97.4%
COc1ccc(Br)c(/C=C2\SC(=Nc3ccc(O)cc3)NC2=O)c1	89.9%
CCOC(=O)c1sc(-c2ccc(OS(=O)(=O)C[C@]34CCC(CC3=O)C4(C)C)c(C=O)c2)nc1C	46%

Compound	growth
COc1ccc(C2C3=C(COC3=O)N(CCO)c3cc4c(cc32)CCC4)cc1OC (stereo not given)	24.8%
O=C(Nc1ccc(N2CCNCC2)cc1)c1[nH]ncc1Nc1cc(C2CC2)ncn1	10.3%
CCN1C(=O)N(CC)C2C1NC(=S)N2/N=C/C=C/c1ccccc1OC (stereo not given)	33.7%
Oc1ccc(-c2nc(-c3ccc4oc5ccc(-c6[nH]c(-c7ccc(O)cc7)nc6-c6ccccc6)cc5c4c3)c(-c3ccccc3)[nH]2)cc1	87%
CCOC(=O)C1=C(C)N=c2s/c(=C\c3ccccc3O)c(=O)n2C1c1ccc(OC)c2ccccc12 (stereo not given)	61.7%
Cc1cc(Nc2ccc(OCc3ccccc3)cc2)nc2cc(O)ccc12	86.9%
CC(=S)NC(=O)C(=O)/C=C1/NC(=O)C(=O)S1	122%
O=C(Nc1ccc(Cl)cc1F)c1cc(I)ccc1O	-4.98% (active)
COc1cc(NC(=O)CCSc2nc3ccccc3c(=O)n2Cc2ccccc2)cc(OC)c1OC	99.3%
COc1ccc(C)c2sc(N(Cc3cccnc3)C(=O)c3ccc(C#N)cc3)nc12	12.6%
COc1cc(C2C(C#N)=C(N)OC3=C2C(=O)c2ccccc2C3=O)cc(OC)c1O (stereo not given)	48.2%
CN(C)CCNc1cc(-c2ccccc2)nc2ccccc12	36.4%
COc1cccc(/C=C/C(=O)c2c(C)nc3ccccc3c2/C=C/c2ccccc2)c1OC	89.8%
Nc1n[nH]c2ccc([C@@H]3Nc4ccc5[nH]ncc5c4[C@H]4[C@H]5CCC(C5)[C@H]43)cc12	50.6%
Cn1nc(C(F)(F)F)c(-c2ccc(Cl)c(C(F)(F)F)c2)c1-c1ccc(OCc2ccc(Cl)cc2)cc1O	20.6%
CCN(CC)c1cc(C)c2cc(NC(=O)c3cccc(OC)c3)ccc2n1	104%
O=C1C(=O)c2c(ccc3ccccc23)-c2ccccc21	91.5%
COc1ccc(Nc2nc(N/N=C/c3ccc(O)cc3)nc(Nc3ccc([N+](=O)[O-])cc3)n2)cc1	112%
Cc1sc2ncnc(Sc3nc4ccccc4[nH]3)c2c1C	-23.1% (active)
Cc1c(-c2noc(-c3ccc([N+](=O)[O-])cc3)n2)no[n+]1[O-]	111%

Reference: PubChem BioAssay (NCI)
